Compound activity: PubChem BioAssay, several laboratories
Compounds with a hit are over-represented: about 2.4% of the library has one in this group of screens.
S1P3 antagonist: S1P3 (human) receptor antagonism; Q99500; CHO S1P3 NFAT-BLA reporter, FRET fluorescence, antagonist mode; inhibition, % at 4.98 µM; hit rate 0.27% among 170,000; AID 485;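 active means inhibition above the plate cutoff, the mean inhibition of test wells on that plate plus 3 SD, cut at about 28% in these data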;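 further: cells challenged with S1P at its EC80 of 0.8 µM; blue over green emission ratio from cleaved BLA substrate after 4 h stimulation; 0% = S1P-stimulated wells and 100% = unstimulated DMSO-only wells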
Target sequence (Q99500 whole entry, looked up): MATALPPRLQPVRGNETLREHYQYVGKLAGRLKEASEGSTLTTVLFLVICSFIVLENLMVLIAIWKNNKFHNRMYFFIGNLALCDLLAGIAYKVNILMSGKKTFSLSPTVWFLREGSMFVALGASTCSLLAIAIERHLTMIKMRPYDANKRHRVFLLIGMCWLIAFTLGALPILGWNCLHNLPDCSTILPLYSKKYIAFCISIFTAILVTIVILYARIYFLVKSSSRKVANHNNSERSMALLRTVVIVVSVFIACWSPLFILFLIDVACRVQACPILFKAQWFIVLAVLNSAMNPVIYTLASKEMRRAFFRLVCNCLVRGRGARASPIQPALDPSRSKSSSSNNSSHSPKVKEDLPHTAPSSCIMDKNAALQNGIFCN
EP2 antag: EP2 receptor (human) inhibition | C6 glioma cells expressing human EP2, cAMP TR-FRET; cells stimulated with saturating PGE2 | inhibition, % at 25 µM | hit rate 0.52% among 260,000;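 active means percent inhibition above 40 after rounding to a whole number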;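 further: rat C6 glioma host cells with rolipram phosphodiesterase inhibitor present; the protocol text gives 20 µM as final concentration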
S1P4 ag: human S1P4 receptor agonism; O95977; S1P4-expressing cell line, agonist reporter assay; activation, % at 4.98 µM; hit rate 0.35% among 220,000; AID 1509; in the data active means activation above about 11%;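 further: 0% = DMSO vehicle and 100% = reference agonist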
EP2 modulator: modulators of human EP2 prostaglandin E2 receptor; P43116; EP2-expressing cells, cAMP HTRF FRET, PGE2 co-stimulation; induction, % at 25 µM; hit rate 0.83% among 260,000; AID 940;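 active means compounds whose cAMP rise, as percent of the full-agonist control response, exceeds 60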;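 further: rat C6 glioma line stably carrying human EP2 under a CMV promoter; the protocol text gives 20 µM as final concentration; 100% = response of wells given 1 µM PGE2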
S1P4 antagonist: antagonists of human S1P4 receptor | inhibition, % at 4.98 µM | S1P4-expressing cells, antagonist mode, reporter read-out | hit rate 0.26% among 220,000; in the data active means inhibition above about 29%;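 further: 0% = wells stimulated with agonist and 100% = vehicle wells without agonist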
INS promoter inh: TRM-6 insulin promoter activity inhibition. TRM-6 cells (human fetal islet line), insulin promoter-eGFP reporter, imaging; reporter expression induced with tamoxifen. inhibition, % at 2 µM. hit rate 0.9% among 130,000. AID 1273;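 active means inhibition above the mean plus 3 SD, with well images judged a real hit on visual review, cut at about 60% in these data, passing the limit was not always enough; inconclusive means inhibition over the cutoff but images rejected on review; inactive means inhibition not above the cutoff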
* = called active by the depositor; ? = inconclusive; · = no result given; + = active, no number; ! = not active in a repeat.

SMILES	S1P3 antagonist	EP2 antag	S1P4 ag	EP2 modulator	S1P4 antagonist	INS promoter inh
Nc1cc2c(cc1C(=O)c1ccc(Cl)cc1)OCCO2	·	11	0	-12	-1	76*
CC(=O)Oc1ccc(N(c2ccccc2)S(=O)(=O)c2ccc(C)cc2)cc1	-16	9	-3	61*	-1	25
NC(=O)c1c(NC(=O)c2ccc3ccccc3c2)sc2c1CCCC2	·	12	·	-68	·	·
COc1cccc(-c2nn(C)c3sc(C(=O)NCc4ccc5c(c4)OCO5)cc23)c1	-24	15	-2	-22	-20	·
Cc1nnc(NC(=O)c2nn(CC(C)C)c(=O)c3ccccc23)s1	-4	7	-2	18	1	·
CCN(CC)c1ccc2cc(-c3nc4ccccc4[nH]3)c(=O)oc2c1	31	9	2	-1	7	·
CC(C(=O)Nc1ccccc1Oc1ccccc1)c1ccccc1 (stereo unspecified)	3	6	2	64*	-11	-14
Nc1ccc(N2CCCC2)cc1	·	68*	·	-94	·	·
CCn1c(=O)n(CC(=O)Nc2ccccc2N2CCOCC2)c2cccnc21	·	·	·	-23	·	·
O=S(=O)(c1ccccc1)N1c2cc(Cl)ccc2Oc2nc3ccccc3nc21	·	8	2	61*	-15	-91
COc1ccc(OC)c(NC(=O)CSc2nc(C3CCCCC3)nc3ccccc23)c1	·	13	·	61*	·	·
O=C(c1nnsc1S(=O)c1ccc(Cl)cc1)N1CCOCC1 (stereo unspecified)	-16	21	-1	-77	15	-218
Oc1ccc(Cl)cc1Cc1cc(Cl)cc(Cc2cc(Cl)ccc2O)c1O	·	58*	·	7	·	·
CCc1ccc(N(CC(=O)NC2CCCC2)C(=O)c2ccc(C)s2)cc1	·	12	·	-11	·	·
C=CCNC(=O)C(C)Sc1nc(-c2ccccc2)cc(C(F)(F)F)n1 (stereo unspecified)	·	2	·	-159	·	·
CCCC(=O)Nc1nnc(C(C)(C)C)s1	·	11	·	10	·	·
CS(=O)(=O)Nc1ccc(N2CCN(C(=O)c3ccccc3)CC2)c(Cl)c1	·	10	·	2	·	·
Cc1ccc(CN(CCCn2ccnc2)Cc2cc(C)c(O)c(C)c2)s1	·	7	·	10	·	·
CCN(CC)c1ncnc2scc(C3COc4ccccc4O3)c12 (stereo unspecified)	·	12	1	64*	-4	8
C=CCNC(=S)Nc1ccc(OC)c(S(=O)(=O)N2CCOCC2)c1	-14	8	-1	-4	-7	·
CC1CC(C)CN(C(=O)/C(=C\c2ccccc2)c2ccccc2)C1 (stereo unspecified)	-4	2	-1	63*	-14	-165
CCC(C)Sc1nc2c(c(=O)[nH]c(=O)n2C)n1Cc1ccc(Cl)cc1 (stereo unspecified)	1	7	2	51	-16	-46
CCc1nn(CC(=O)NCCc2ccc(F)cc2)c(=O)c2cc3occc3n12	·	·	·	-2	·	·
COc1ccc(CC(=O)Nc2nn(C)c3nc4c(C)cccc4cc23)cc1	0	48*	-2	-22	1	·
CC1(C)Cc2c(c(N3CCCC3)nc3sc4c(N5CCOCC5)ncnc4c23)CO1	·	4	·	73*	·	·
SMILES	S1P3 antagonist	EP2 antag	S1P4 ag	EP2 modulator	S1P4 antagonist	INS promoter inh
CCN1CCN(c2ncnc3sc4c(c23)CCC4)CC1	·	13	·	-28	·	·
O=C(N/N=C\c1cccc(Cl)c1)c1ccc(Cn2cccn2)o1	17	3	0	-14	2	31
Cn1c(=O)c2c(nc(SCCCC#N)n2Cc2c(F)cccc2Cl)n(C)c1=O	-25	7	1	18	9	·
C=C(C)Cn1c(SCCC)nc2ccccc2c1=O	·	14	·	94*	·	·
Cc1cc(Cc2cc(C)cc(C(C)(C)C)c2O)c(O)c(Cc2cc(C)cc(C(C)(C)C)c2O)c1	·	41*	·	7	·	·
Cc1cc2ccccc2nc1SCC(=O)NC(C)(C)C	·	7	·	87*	·	·
O=c1oc2ccccc2cc1-c1nc(-c2cccs2)cs1	·	8	-2	61*	17	·
Cc1c(Nc2cc(Cl)c3nonc3c2[N+](=O)[O-])c(=O)n(-c2ccccc2)n1C	8	20	4	-62	-12	100*
COc1ccc(OC)c(C2C(C(C)=O)=C(O)C(=O)N2CCC(=O)O)c1 (stereo unspecified)	104*	17	-3	20	-20	·
Cc1cc2nsnc2c2nsnc12	·	16	·	-11	·	·
c1cc(C2CCCN(c3c4c(nc5ncnn35)CCC4)C2)n2ncnc2n1 (stereo unspecified)	·	·	·	-5	·	·
CC1(C)OC[C@@H]2O[C@H](n3cnc4c(N)nc(Cl)nc43)[C@H](OS(C)(=O)=O)[C@H]2O1	·	56*	·	-19	·	·
Cc1cccc(C(C)C)c1NS(=O)(=O)c1cccs1	·	8	·	54	·	·
COc1ccc(CNC(=O)c2c(O)c3cc(OC)c(OC)cc3[nH]c2=O)cc1	·	8	·	-14	·	·
Clc1ccc2c(N/N=C/c3cccc(Br)c3)ccnc2c1	-1	8	1	-17	-11	73*
COc1ccccc1-c1ocnc1C(=O)Nc1cccnc1	·	5	·	-26	·	·
CC(=O)c1c(C)nc2ccccc2c1N	-22	10	-1	13	14	88*
COc1cccc(-c2nn(C)c3sc(C(=O)NCc4ccc(C)o4)cc23)c1	41	10	0	-35	-3	62*
CCOC(=O)c1c(-c2ccc(C)cc2)csc1NC(=O)COC	·	2	·	82*	·	·
CC1CCc2c(sc3ncnc(SCC(=O)N4CCCC4)c23)C1 (stereo unspecified)	·	7	·	8	·	·
Cc1c(I)c([N+](=O)[O-])nn1CC(=O)NC(C)COc1ccccc1 (stereo unspecified)	·	9	·	-50	·	·
O=C(N/N=C/c1cn(-c2cccs2)nc1-c1ccccc1)c1ccc(O)cc1	11	42*	1	-38	-7	-7
CC(C)=C1SC(N2CCN(c3ccc(Cl)cc3)CC2)=NC1=O	-15	6	0	43	-7	71*
COc1ccc(CN2CCc3c(nc(N4CCCC(C)C4)[nH]c3=O)C2)cc1Cn1cccn1 (stereo unspecified)	·	8	·	-61	·	·
COc1ccc(-n2nnnc2SCC(=O)Nc2cc(OC)cc(OC)c2)cc1	·	13	·	-12	·	·
SMILES	S1P3 antagonist	EP2 antag	S1P4 ag	EP2 modulator	S1P4 antagonist	INS promoter inh
CCN(CC)c1ccc2nc3ccccc3[n+](CC)c2c1	·	+	·	-294	·	·
CCc1nn(CC(=O)NCCCc2ccccc2)c(=O)c2cc3ccsc3n12	·	·	·	-10	·	·
NCc1c(O)ccc2ccccc12	-4	8	2	-27	-6	·
Cc1ccc(-c2cc(N)c(=O)n(CC(=O)NCC(C)C)n2)o1	·	5	·	-33	·	·
Cc1cccc(C)c1NC(=O)C(C)N1CCC(n2nnc3cc(C(F)(F)F)ccc32)CC1 (stereo unspecified)	·	12	·	-36	·	·
CCCn1nnc(NC(=O)c2sc3ccccc3c2Cl)n1	-30	64*	0	8	-4	6
CCOc1ncccc1C(=O)Nc1nc(C(C)(C)C)cs1	-19	0	1	64*	4	0
